PubChem BioAssay (EPA / NIEHS)
The source made the active and inactive calls. The calls were made as follows: active = hit-call score of the fitted dose curve at least 0.9, where 1 is the maximum; inactive = score below 0.9.

What was measured:
Details in all cases: mRNA level, 48 h; actives raise or lower the signal
[1] = read-out: MYC, MYC (gene 4609); assay: LTEA_HepaRG_MYC: Life Technologies and Expression Analysis (LTEA) Assay for MYC using HepaRG (AID 2283518)
In short: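 qRT-PCR read-out of MYC transcript (Fluidigm TaqMan, housekeeping-normalized) after 48 h chemical exposure of HepaRG cells; eight concentrations, top 100 uM, half-log steps. Bidirectional curve fitting against 0.5% DMSO vehicle baseline.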

[2] = read-out: matrix metalloproteinase-3 (MMP3), MMP3 (gene 4314); assay: LTEA_HepaRG_MMP3: Life Technologies and Expression Analysis (LTEA) Assay for matrix metalloproteinase-3 (MMP3) using HepaRG (AID 2283519)
In short: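 HepaRG cells (~100,000/well) in serum-free induction medium were dosed in duplicate for 48 h with an 8-point half-log series from 100 uM, 0.5% DMSO. MMP3 mRNA was quantified by Fluidigm TaqMan qRT-PCR, normalized to three housekeeping genes.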

[3] = read-out: Paternally Expressed 10 (PEG10), PEG10 (gene 23089); assay: LTEA_HepaRG_PEG10: Life Technologies and Expression Analysis (LTEA) Assay for Paternally Expressed 10 (PEG10) using HepaRG (AID 2283520)
In short: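 HepaRG, 48 h post-plating → serum-free induction medium → 48 h chemical exposure (duplicate, 8-pt, max 100 uM, half-log, 0.5% DMSO) → lysis in RLT → TaqMan qRT-PCR for PEG10, ACTB/GAPDH/POLR2A normalisation.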

[4] = read-out: Nuclear factor NF-kappa-B p105 subunit (Homo sapiens) (UniProt P19838); assay: LTEA_HepaRG_NFKB1: Life Technologies and Expression Analysis (LTEA) Assay for Nuclear Factor Kappa B Subunit 1 (NFKB1) using HepaRG (AID 2283521);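 also: TaqMan qRT-PCR transcript normalised to ACTB GAPDH and POLR2A housekeeping genes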
In short: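 HepaRG, 48 h exposure; 8-pt half-log series from 100 uM in 0.5% DMSO; duplicates. Readout: NFKB1 mRNA by qRT-PCR (Fluidigm arrays), housekeeping-normalized. Gain/loss fit vs DMSO baseline.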

[5] = read-out: Protein phosphatase 2A (PPP2R4), PTPA (gene 5524); assay: LTEA_HepaRG_PPP2R4: Life Technologies and Expression Analysis (LTEA) Assay for Protein phosphatase 2A (PPP2R4) using HepaRG (AID 2283522)
In short: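 Readout is PPP2R4 transcript level by microfluidic qRT-PCR after 48 h chemical treatment of human HepaRG liver cells. Concentrations spanned 100 uM downward in half-log steps; gain or loss of signal was fitted relative to DMSO.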

[6] = read-out: Phosphatase and tensin (PTEN), PTEN (gene 5728); assay: LTEA_HepaRG_PTEN: Life Technologies and Expression Analysis (LTEA) Assay for Phosphatase and tensin (PTEN) using HepaRG (AID 2283523)
In short: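 HepaRG cells, 48 h after plating, exposed in duplicate for 48 h in serum-free induction medium to 8 half-log concentrations up to 100 uM (0.5% DMSO). PTEN mRNA by qRT-PCR, normalized to ACTB, GAPDH, POLR2A; bidirectional fit versus DMSO.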

[7] = read-out: solute carrier (SLC22A1), SLC22A1 (gene 6580); assay: LTEA_HepaRG_SLC22A1: Life Technologies and Expression Analysis (LTEA) Assay for solute carrier (SLC22A1) using HepaRG (AID 2283524)
In short: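 Differentiated human HepaRG cells in serum-free induction medium, exposed 48 h in duplicate to 8-point half-log series from 100 µM top in 0.5% DMSO. SLC22A1 mRNA by TaqMan qRT-PCR normalized to ACTB, GAPDH, POLR2A; bidirectional fit versus DMSO.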

[8] = read-out: Pyruvate Dehydrogenase Kinase 4 (PDK4), PDK4 (gene 5166); assay: LTEA_HepaRG_PDK4: Life Technologies and Expression Analysis (LTEA) Assay for Pyruvate Dehydrogenase Kinase 4 (PDK4) using HepaRG (AID 2283525)
In short: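 HepaRG cells plated 48 h, then switched to serum-free induction medium and exposed in duplicate for 48 h to 8 half-log concentrations from 100 uM in 0.5% DMSO. PDK4 mRNA measured by qRT-PCR, normalized to ACTB, GAPDH and POLR2A; bidirectional fit versus DMSO.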

[9] = read-out: Nuclear factor erythroid 2-related factor 2 (Homo sapiens) (UniProt Q16236); assay: LTEA_HepaRG_NFE2L2: Life Technologies and Expression Analysis (LTEA) Assay for Nuclear factor erythroid 2-related factor 2 (NFE2L2) Transcription Factor using HepaRG (AID 2283527);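 also: TaqMan qRT-PCR transcript level normalised to ACTB GAPDH and POLR2A housekeeping genes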
In short: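 Differentiated human HepaRG cells, serum-free induction medium, exposed 48 h in duplicate to eight half-log concentrations up to 100 uM in 0.5% DMSO. NFE2L2 mRNA by Fluidigm TaqMan qRT-PCR, normalised to ACTB, GAPDH, POLR2A; bidirectional change versus DMSO.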

[10] = read-out: succinate dehydrogenase complex iron sulfur subunit B (SDHB), SDHB (gene 6390); assay: LTEA_HepaRG_SDHB: Life Technologies and Expression Analysis (LTEA) Assay for succinate dehydrogenase complex iron sulfur subunit B (SDHB) using HepaRG (AID 2283528)
In short: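 Readout is SDHB transcript level by qRT-PCR, normalised to three housekeeping genes and fitted bidirectionally against 0.5% DMSO vehicle. Human HepaRG cells were treated for 48 h at up to 100 uM.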

[11] = read-out: Signal transducer and activator of transcription 3 (Homo sapiens) (UniProt P40763); assay: LTEA_HepaRG_STAT3: Life Technologies and Expression Analysis (LTEA) Assay for Signal transducer and activator of transcription (STAT3) using HepaRG (AID 2283529)
In short: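 Differentiated HepaRG cells, serum-free induction medium, dosed 48 h in duplicate, 8 half-log concentrations from 100 uM in 0.5% DMSO. STAT3 mRNA by qRT-PCR, normalised to ACTB, GAPDH, POLR2A; bidirectional fit versus DMSO.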

[12] = read-out: sulfotransferase 2A1 (SULT2A1), SULT2A1 (gene 6822); assay: LTEA_HepaRG_SULT2A1: Life Technologies and Expression Analysis (LTEA) Assay for sulfotransferase 2A1 (SULT2A1) using HepaRG (AID 2283531)
In short: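 HepaRG, 48 h chemical exposure, 8-pt half-log curve from 100 uM in 0.5% DMSO, duplicates. Readout: TaqMan qRT-PCR of SULT2A1 mRNA, housekeeping-normalized. Bidirectional fit vs DMSO baseline.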

[13] = read-out: Transforming Growth Factor (TGFA), TGFA (gene 7039); assay: LTEA_HepaRG_TGFA: Life Technologies and Expression Analysis (LTEA) Assay for Transforming Growth Factor (TGFA) using HepaRG (AID 2283532)
In short: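 Differentiated HepaRG cells exposed 48 hours in serum-free induction medium, 0.5% DMSO vehicle, 8-point half-log series from 100 uM, in duplicate. TGFA mRNA by TaqMan qRT-PCR, normalised to ACTB, GAPDH, POLR2A; bidirectional fit versus DMSO.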

[14] = read-out: TIMP1, TIMP1 (gene 7076); assay: LTEA_HepaRG_TIMP1: Life Technologies and Expression Analysis (LTEA) Assay for TIMP1 using HepaRG (AID 2283534);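 also: TaqMan qRT-PCR signal normalized to ACTB GAPDH and POLR2A housekeeping genes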
In short: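 HepaRG, 48 h exposure, 8-pt half-log series from 100 uM in 0.5% DMSO, duplicates; TIMP1 transcript by Fluidigm qRT-PCR, housekeeping-normalized; bidirectional curve fit vs DMSO baseline.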

[15] = read-out: Tumor necrosis factor receptor 1 (TNFRSF1A), TNFRSF1A (gene 7132); assay: LTEA_HepaRG_TNFRSF1A: Life Technologies and Expression Analysis (LTEA) Assay for Tumor necrosis factor receptor 1 (TNFRSF1A) using HepaRG (AID 2283535)
In short: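 HepaRG, 48 h plating then 48 h chemical exposure, serum-free induction media; 8-pt CRC from 100 uM, half-log, 0.5% DMSO vehicle, duplicates. Readout: TaqMan qRT-PCR (Fluidigm), housekeeping-gene normalized; bidirectional fit vs DMSO.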

[16] = read-out: Thyroid Hormone Responsive (THRSP), THRSP (gene 7069); assay: LTEA_HepaRG_THRSP: Life Technologies and Expression Analysis (LTEA) Assay for Thyroid Hormone Responsive (THRSP) using HepaRG (AID 2283536)
In short: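 Differentiated HepaRG cells treated 48 h in serum-free induction medium with 8 half-log concentrations up to 100 uM (0.5% DMSO), duplicates. THRSP mRNA by TaqMan qRT-PCR normalised to ACTB, GAPDH, POLR2A; bidirectional fit versus DMSO.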

[17] = read-out: Cellular tumor antigen p53 (Homo sapiens) (UniProt P04637); assay: LTEA_HepaRG_TP53: Life Technologies and Expression Analysis (LTEA) Assay for Tumor Protein P53 (TP53) using HepaRG (AID 2283537)
In short: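 Read-out is TP53 transcript level by microfluidic qRT-PCR, normalised to three housekeeping genes and fitted bidirectionally against DMSO. Human HepaRG cells received compounds for 48 h, highest concentration 100 uM.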

[18] = read-out: solute carrier (SLCO1B1), SLCO1B1 (gene 10599); assay: LTEA_HepaRG_SLCO1B1: Life Technologies and Expression Analysis (LTEA) Assay for solute carrier (SLCO1B1) using HepaRG (AID 2283530)
In short: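 SLCO1B1 transcript read by qRT-PCR (Fluidigm arrays), normalized to three housekeeping genes, after 48 h chemical exposure of HepaRG cells; bidirectional concentration-response fitting versus 0.5% DMSO baseline. Eight-point half-log series, maximum 100 uM.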

Measured: AC50

Sequence of Nuclear factor NF-kappa-B p105 subunit (Homo sapiens) (P19838 whole entry, looked up): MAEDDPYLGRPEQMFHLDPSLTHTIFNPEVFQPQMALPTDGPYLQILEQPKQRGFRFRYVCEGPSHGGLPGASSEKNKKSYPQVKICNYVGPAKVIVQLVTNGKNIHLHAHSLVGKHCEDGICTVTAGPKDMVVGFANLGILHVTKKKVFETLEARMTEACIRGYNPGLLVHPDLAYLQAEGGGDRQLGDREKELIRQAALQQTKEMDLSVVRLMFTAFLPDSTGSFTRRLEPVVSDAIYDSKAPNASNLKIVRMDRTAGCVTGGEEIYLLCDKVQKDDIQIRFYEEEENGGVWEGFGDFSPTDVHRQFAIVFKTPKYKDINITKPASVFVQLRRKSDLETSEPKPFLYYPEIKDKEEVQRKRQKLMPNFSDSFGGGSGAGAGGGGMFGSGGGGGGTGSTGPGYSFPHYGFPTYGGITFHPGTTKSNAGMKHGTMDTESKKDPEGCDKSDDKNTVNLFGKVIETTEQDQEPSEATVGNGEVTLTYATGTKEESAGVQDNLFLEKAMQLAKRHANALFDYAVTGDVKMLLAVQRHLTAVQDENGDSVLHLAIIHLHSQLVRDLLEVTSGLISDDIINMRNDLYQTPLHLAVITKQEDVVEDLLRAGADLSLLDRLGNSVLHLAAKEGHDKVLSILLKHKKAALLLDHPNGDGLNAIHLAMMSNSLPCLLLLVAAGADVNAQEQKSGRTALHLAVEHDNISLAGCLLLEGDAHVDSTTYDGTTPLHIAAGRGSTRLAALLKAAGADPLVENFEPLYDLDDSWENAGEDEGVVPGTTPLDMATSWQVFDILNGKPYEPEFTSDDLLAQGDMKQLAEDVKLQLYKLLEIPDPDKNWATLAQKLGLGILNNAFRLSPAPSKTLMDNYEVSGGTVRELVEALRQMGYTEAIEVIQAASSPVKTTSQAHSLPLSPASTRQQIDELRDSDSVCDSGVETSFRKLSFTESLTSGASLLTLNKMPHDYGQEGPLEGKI
Sequence of Signal transducer and activator of transcription 3 (Homo sapiens) (P40763 whole entry, looked up): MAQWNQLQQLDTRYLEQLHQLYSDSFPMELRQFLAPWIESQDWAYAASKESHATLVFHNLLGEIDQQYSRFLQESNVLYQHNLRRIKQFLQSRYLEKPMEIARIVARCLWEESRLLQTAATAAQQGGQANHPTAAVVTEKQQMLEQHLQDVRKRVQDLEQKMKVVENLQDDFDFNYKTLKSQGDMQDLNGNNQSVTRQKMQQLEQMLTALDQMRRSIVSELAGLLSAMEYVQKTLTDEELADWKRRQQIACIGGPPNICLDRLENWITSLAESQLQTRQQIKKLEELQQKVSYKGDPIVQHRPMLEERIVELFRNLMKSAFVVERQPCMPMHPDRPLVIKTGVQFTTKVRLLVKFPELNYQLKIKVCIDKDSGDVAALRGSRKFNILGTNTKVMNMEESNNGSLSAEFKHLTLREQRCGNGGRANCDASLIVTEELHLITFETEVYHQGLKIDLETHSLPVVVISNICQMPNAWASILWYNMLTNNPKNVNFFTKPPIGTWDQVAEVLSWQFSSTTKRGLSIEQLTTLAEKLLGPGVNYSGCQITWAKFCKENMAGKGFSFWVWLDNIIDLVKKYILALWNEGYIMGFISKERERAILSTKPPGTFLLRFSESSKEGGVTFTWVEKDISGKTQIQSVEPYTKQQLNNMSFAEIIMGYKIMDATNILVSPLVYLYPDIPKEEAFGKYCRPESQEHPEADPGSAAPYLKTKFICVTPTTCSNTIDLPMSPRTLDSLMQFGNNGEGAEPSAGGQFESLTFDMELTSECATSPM
Sequence of Nuclear factor erythroid 2-related factor 2 (Homo sapiens) (Q16236 whole entry, looked up): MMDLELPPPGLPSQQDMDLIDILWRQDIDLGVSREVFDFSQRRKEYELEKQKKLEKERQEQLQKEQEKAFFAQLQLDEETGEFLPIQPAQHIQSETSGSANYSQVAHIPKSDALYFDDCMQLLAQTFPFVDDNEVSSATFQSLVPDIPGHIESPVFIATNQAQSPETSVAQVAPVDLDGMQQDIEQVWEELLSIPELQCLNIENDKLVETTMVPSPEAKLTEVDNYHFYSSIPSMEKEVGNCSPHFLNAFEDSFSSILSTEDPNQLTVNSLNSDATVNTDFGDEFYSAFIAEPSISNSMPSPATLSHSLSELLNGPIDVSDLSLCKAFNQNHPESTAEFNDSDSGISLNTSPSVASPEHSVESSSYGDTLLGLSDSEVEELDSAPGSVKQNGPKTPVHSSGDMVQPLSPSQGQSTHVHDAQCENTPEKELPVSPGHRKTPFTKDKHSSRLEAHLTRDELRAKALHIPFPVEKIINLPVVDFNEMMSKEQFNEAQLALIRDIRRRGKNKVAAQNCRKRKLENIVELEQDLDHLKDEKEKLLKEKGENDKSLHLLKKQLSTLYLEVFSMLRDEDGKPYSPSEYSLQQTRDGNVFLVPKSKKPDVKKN
Sequence of Cellular tumor antigen p53 (Homo sapiens) (P04637 whole entry, looked up): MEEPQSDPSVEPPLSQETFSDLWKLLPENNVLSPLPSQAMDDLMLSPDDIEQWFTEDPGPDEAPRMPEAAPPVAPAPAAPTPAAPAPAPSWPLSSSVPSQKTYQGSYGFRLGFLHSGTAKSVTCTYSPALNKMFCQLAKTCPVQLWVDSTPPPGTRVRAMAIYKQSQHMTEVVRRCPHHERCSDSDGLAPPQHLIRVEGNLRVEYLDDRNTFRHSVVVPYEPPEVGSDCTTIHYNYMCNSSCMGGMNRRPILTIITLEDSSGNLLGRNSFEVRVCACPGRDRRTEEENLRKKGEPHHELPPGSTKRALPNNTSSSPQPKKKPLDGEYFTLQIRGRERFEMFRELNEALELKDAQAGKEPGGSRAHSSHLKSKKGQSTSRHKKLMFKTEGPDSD

C[C@@H]1C[C@H]2[C@@H]3CCC4=CC(=O)C=C[C@]4(C)[C@@]3(F)[C@@H](O)C[C@]2(C)[C@@]1(O)C(=O)COP(=O)(O)O
inactive: [1] | [2] | [3] | [4] | [5] | [6] | [7] | [8] | [9] | [10] | [11] | [12] | [13] | [14] | [15] | [16] | [17]

OCCC(F)(F)C(F)(F)C(F)(F)C(F)(F)C(F)(F)C(F)(F)C(F)(F)C(F)(F)F
inactive: [1] | [2] | [3] | [4] | [5] | [6] | [7] | [8] | [9] | [10] | [11] | [12] | [13] | [14] | [15] | [16] | [17]

C#C[C@]1(O)CC[C@H]2[C@@H]3CCC4=CC(=O)CC[C@@H]4[C@H]3CC[C@@]21C
active: [2] 7.81 µM | [3] 0.321 µM | [7] 32.1 µM | [12] 15.9 µM | [16] 0.0729 µM
inactive: [1] | [4] | [5] | [6] | [8] | [9] | [10] | [11] | [14] | [15] | [17]

COC(=O)CCCCC(=O)OC
inactive: [1] | [2] | [3] | [5] | [6] | [7] | [8] | [9] | [11] | [18] | [12] | [14] | [15] | [16] | [17]
